# Assay results taken from PubChem BioAssay (NCATS).
# Records with an inconclusive call do not appear. Entries that show only a call come without a potency. Unmarked numbers belong to inactive results. Activity calls are given as the source filed them. Calls follow the shape of the dose curve; as a rule, active = well fitted curve in the direction sought with a large enough effect; inconclusive = small, poorly fitted or top-dose-only effect, or another doubt; inactive = no such curve, though single readings can be large; an effect the other way counts as inactive or inconclusive.
# Assays:
# CRL-7250 = normal cell line; assay: Cytotoxic Profiling of Annotated Libraries Using Quantitative High-Throughput Screening (AID 1296008); details: Five cell lines viability, CellTiter-Glo ATP luminescence, 48-72 h; max response: hits give low values; also: nearly all actives have a fitted effect of over 60% in size
# Summary of the method: (§1)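 Cells exposed to compounds for 48 or 72 hr at 37 degrees Celsius. Viability read as ATP-coupled luminescence with CellTiter-Glo after 10 min at room temperature.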
# HEK293 = assay: as above; details: Five cell lines viability, CellTiter-Glo ATP luminescence, 48-72 h; max response: hits give low values
# Summary of the method: as §1
# HaCat [1] = assay: as above; details: Five cell lines viability, CellTiter-Glo ATP luminescence, 48-72 h; max response: hits give low values
# Summary of the method: as §1
# NIH3T3 [2] = assay: as above; details: Five cell lines viability, CellTiter-Glo ATP luminescence, 48-72 h; max response: hits give low values
# Summary of the method: as §1
# HACAT [3] = assay: qHTS assay to identify novel small-molecules to repurpose for Merkel cell carcinoma treatment (AID 1296009); details: MCC and control cell lines, CellTiter-Glo viability, 72 h; at 44.8 µM (top of the series) unless noted; also: nearly all actives have a fitted effect of over 60% in size
# Summary of the method: (§2)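 Cells were treated for 72 hr at 37 degree celsius with compounds in 8- or 11-point dose response. Viability was read by CellTiter-Glo luminescence, normalized to no-cell (cytotoxicity) and DMSO controls.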
# MCC-13 = assay: as above; details: MCC and control cell lines, CellTiter-Glo viability, 72 h; series mostly up to 46 µM
# Summary of the method: as §2
# MCC-26 = assay: as above; details: MCC and control cell lines, CellTiter-Glo viability, 72 h; series mostly up to 46 µM
# Summary of the method: as §2
# MKL-1 = assay: as above; details: MCC and control cell lines, CellTiter-Glo viability, 72 h; series mostly up to 46 µM
# Summary of the method: as §2
# MKL-2 = assay: as above; details: MCC and control cell lines, CellTiter-Glo viability, 72 h; series mostly up to 46 µM
# Summary of the method: as §2
# NIH3T3 [4] = assay: as above; details: MCC and control cell lines, CellTiter-Glo viability, 72 h; at 44.8 µM (top of the series) unless noted
# Summary of the method: as §2
# UISO = assay: as above; details: MCC and control cell lines, CellTiter-Glo viability, 72 h; series mostly up to 46 µM
# Summary of the method: as §2
# WaGa = assay: as above; details: MCC and control cell lines, CellTiter-Glo viability, 72 h; series mostly up to 46 µM
# Summary of the method: as §2
# C33A = assay: Primary qHTS to identify gynecologic anti-cancer compounds using libraries of approved drugs and bioactive compounds (AID 1345084); details: Gynecologic cancer cell panel viability, ATPlite luminescence, 48 h; series mostly up to 57.5 µM; also: nearly all actives have a fitted effect of over 55% in size
# Summary of the method: (§3)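 Luminescence from the ATPlite ATP-monitoring reagent indicates viable cell number; lower signal means cytotoxicity. Cells received compound 16 h after seeding and were exposed for 48 h across five concentrations.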
# CAOV3 = assay: as above; details: Gynecologic cancer cell panel viability, ATPlite luminescence, 48 h; series mostly up to 57.5 µM
# Summary of the method: as §3
# CASKI = assay: as above; details: Gynecologic cancer cell panel viability, ATPlite luminescence, 48 h; series mostly up to 57.5 µM
# Summary of the method: as §3
# Es-2 = assay: as above; details: Gynecologic cancer cell panel viability, ATPlite luminescence, 48 h; series mostly up to 57.5 µM
# Summary of the method: as §3
# HeLa = assay: as above; details: Gynecologic cancer cell panel viability, ATPlite luminescence, 48 h; series mostly up to 57.5 µM
# Summary of the method: as §3
# Hek293T [5] = assay: as above; details: Gynecologic cancer cell panel viability, ATPlite luminescence, 48 h, control line for the selectivity index; series mostly up to 57.5 µM
# Summary of the method: as §3
# HEK293T [6] = assay: qHTS assay to identify novel small-molecules to repurpose for Merkel cell carcinoma treatment (AID 1296009); details: MCC and control cell lines, CellTiter-Glo viability, 72 h; at 44.8 µM (top of the series) unless noted; also: nearly all actives have a fitted effect of over 60% in size
# Summary of the method: as §2
# KB-3-1 = assay: Cytotoxic Profiling of Annotated Libraries Using Quantitative High-Throughput Screening (AID 1296008); details: Five cell lines viability, CellTiter-Glo ATP luminescence, 48-72 h; max response: hits give low values; also: nearly all actives have a fitted effect of over 60% in size
# Summary of the method: as §1
# Potency is read from the fitted curve at half-maximal effect.
structure (smiles),measurement,setting,value
CC(=O)OCC1=C(C(=O)O)N2C(=O)[C@@H](NC(=O)Cc3cccs3)[C@H]2SC1,max response,CRL-7250,1.94%
same,max response,HEK293,-2.75%
same,outcome,HaCat [1],inactive
same,outcome,NIH3T3 [2],inactive
same,outcome,HACAT [3],inactive
same,Potency,MCC-13,inactive
same,Potency,MCC-26,inactive
same,Potency,MKL-1,inactive
same,Potency,MKL-2,inactive
same,outcome,NIH3T3 [4],inactive
same,Potency,UISO,inactive
same,Potency,WaGa,inactive
same,Potency,C33A,inactive
same,Potency,CAOV3,inactive
same,Potency,CASKI,inactive
same,Potency,Es-2,inactive
same,Potency,HeLa,inactive
same,Potency,Hek293T [5],inactive
CCCNC(C)C(=O)Nc1ccccc1C (stereo unspecified),max response,CRL-7250,-2.89%
same,max response,HEK293,1.1%
same,outcome,HaCat [1],inactive
same,max response,NIH3T3 [2],-0.782%
same,outcome,HACAT [3],inactive
same,Potency,MCC-13,inactive
same,Potency,MCC-26,inactive
same,Potency,MKL-2,inactive
same,Potency,UISO,inactive
same,Potency,WaGa,inactive
same,Potency,C33A,inactive
same,Potency,CAOV3,inactive
same,Potency,CASKI,inactive
same,Potency,Es-2,inactive
same,Potency,HeLa,inactive
same,Potency,Hek293T [5],inactive
CCCN(CCC)C(=O)C(CCC(=O)O)NC(=O)c1ccccc1 (stereo unspecified),max response,CRL-7250,-4.87%
same,outcome,HEK293,inactive
same,max response,HaCat [1],4.34%
same,max response,NIH3T3 [2],-2.14%
same,outcome,HEK293T [6],inactive
same,Potency,MCC-13,inactive
same,Potency,MCC-26,inactive
same,Potency,MKL-1,inactive
same,Potency,MKL-2,inactive
same,Potency,UISO,inactive
same,Potency,WaGa,inactive
same,Potency,C33A,inactive
same,Potency,CAOV3,inactive
same,Potency,CASKI,inactive
same,Potency,Es-2,inactive
same,Potency,Hek293T [5],inactive
Nc1ncn([C@@H]2O[C@H](CO)[C@@H](O)[C@H]2O)c(=O)n1,Potency,CRL-7250,7.5 µM (active)
same,Potency,HEK293,3.35 µM (active)
same,max response,HaCat [1],-18.5%
same,max response,NIH3T3 [2],-10.9%
same,Potency,UISO,9.44 µM (active)
same,Potency,WaGa,16.8 µM (active)
same,Potency,Es-2,3.98 µM (active)
O=C(O)CP(=O)(O)O,max response,CRL-7250,-7.2%
same,outcome,HEK293,inactive
same,max response,KB-3-1,0.355%
same,outcome,NIH3T3 [2],inactive
same,outcome,HEK293T [6],inactive
same,Potency,MCC-13,inactive
same,Potency,MCC-26,inactive
same,Potency,MKL-1,inactive
same,Potency,MKL-2,inactive
same,outcome,NIH3T3 [4],inactive
same,Potency,UISO,inactive
same,Potency,WaGa,inactive
same,Potency,C33A,inactive
same,Potency,CAOV3,inactive
same,Potency,CASKI,inactive
same,Potency,Es-2,inactive
same,Potency,HeLa,inactive
same,Potency,Hek293T [5],inactive
CCCCCN(CCCCC)C(=O)C(CCC(=O)O)NC(=O)c1ccc(Cl)c(Cl)c1 (stereo unspecified),max response,CRL-7250,-3.52%
same,max response,HEK293,-9.3%
same,outcome,HaCat [1],inactive
same,max response,NIH3T3 [2],-0.48%
same,outcome,HACAT [3],inactive
same,Potency,MCC-13,inactive
same,Potency,MCC-26,inactive
same,Potency,MKL-2,inactive
same,Potency,UISO,inactive
same,Potency,WaGa,inactive
same,Potency,C33A,inactive
same,Potency,CAOV3,inactive
same,Potency,CASKI,inactive
same,Potency,Es-2,inactive
same,Potency,HeLa,inactive
same,Potency,Hek293T [5],inactive
C[N+](C)(C)CCOC(N)=O,max response,CRL-7250,1.41%
same,outcome,HEK293,inactive
same,max response,KB-3-1,27.4%
same,max response,NIH3T3 [2],-0.0921%
same,outcome,HEK293T [6],inactive
same,Potency,MCC-13,inactive
same,Potency,MCC-26,inactive
same,Potency,MKL-2,inactive
same,Potency,UISO,inactive
same,Potency,WaGa,inactive
same,Potency,C33A,inactive
same,Potency,CASKI,inactive
same,Potency,Es-2,inactive
same,Potency,HeLa,inactive
same,Potency,Hek293T [5],inactive
CNC1(C)C2CCC(C2)C1(C)C (stereo unspecified),max response,CRL-7250,-2.13%
same,max response,HEK293,-9.06%
same,outcome,HaCat [1],inactive
same,outcome,NIH3T3 [2],inactive
same,outcome,HACAT [3],inactive
same,Potency,MCC-13,inactive
same,Potency,MCC-26,inactive
same,Potency,MKL-2,inactive
same,outcome,NIH3T3 [4],inactive
same,Potency,UISO,inactive
same,Potency,WaGa,inactive
same,Potency,C33A,inactive
same,Potency,CAOV3,inactive
same,Potency,CASKI,inactive
same,Potency,Es-2,inactive
same,Potency,Hek293T [5],inactive
CC(C)(Oc1ccc(CCNC(=O)c2ccc(Cl)cc2)cc1)C(=O)O,max response,CRL-7250,-10.1%
same,max response,HEK293,-102%
same,outcome,HaCat [1],inactive
same,outcome,NIH3T3 [2],inactive
same,outcome,HACAT [3],inactive
same,Potency,MCC-13,inactive
same,Potency,MCC-26,inactive
same,Potency,MKL-2,inactive
same,outcome,NIH3T3 [4],inactive
same,Potency,UISO,inactive
same,Potency,WaGa,inactive
same,Potency,C33A,inactive
same,Potency,CAOV3,inactive
same,Potency,CASKI,inactive
same,Potency,Es-2,inactive
same,Potency,HeLa,inactive
same,Potency,Hek293T [5],inactive
c1ccc2c(c1)CCCC2C1=NCCN1 (stereo unspecified),max response,CRL-7250,0.704%
same,max response,HEK293,3.92%
same,outcome,HaCat [1],inactive
same,outcome,NIH3T3 [2],inactive
same,outcome,HACAT [3],inactive
same,Potency,MCC-13,inactive
same,Potency,MCC-26,inactive
same,Potency,MKL-2,inactive
same,outcome,NIH3T3 [4],inactive
same,Potency,UISO,inactive
same,Potency,WaGa,inactive
same,Potency,C33A,inactive
same,Potency,CAOV3,inactive
same,Potency,CASKI,inactive
same,Potency,Es-2,inactive
same,Potency,Hek293T [5],inactive
CN1C(=O)CC[C@H]1c1cccnc1,max response,CRL-7250,-11.6%
same,max response,HEK293,-8.79%
same,outcome,HaCat [1],inactive
same,max response,NIH3T3 [2],-5.17%
same,outcome,HACAT [3],inactive
same,Potency,MCC-13,inactive
same,Potency,MCC-26,inactive
same,Potency,MKL-2,inactive
same,Potency,UISO,inactive
same,Potency,WaGa,inactive
same,Potency,C33A,inactive
same,Potency,CAOV3,inactive
same,Potency,CASKI,inactive
same,Potency,Es-2,inactive
same,Potency,HeLa,inactive
same,Potency,Hek293T [5],inactive
CC(=O)OC(C)C[N+](C)(C)C (stereo unspecified),max response,CRL-7250,1.65%
same,max response,HEK293,3.97%
same,outcome,HaCat [1],inactive
same,max response,NIH3T3 [2],2.06%
same,outcome,HACAT [3],inactive
same,Potency,MCC-13,inactive
same,Potency,MCC-26,inactive
same,Potency,MKL-1,inactive
same,Potency,UISO,inactive
same,Potency,WaGa,inactive
same,Potency,C33A,inactive
same,Potency,CAOV3,inactive
same,Potency,CASKI,inactive
same,Potency,Es-2,inactive
same,Potency,HeLa,inactive
same,Potency,Hek293T [5],inactive
CC1=C(C)C(=O)C(CCCCC#CCCCC#CCO)=C(C)C1=O,max response,CRL-7250,-2.8%
same,Potency,HEK293,16.8 µM (active)
same,max response,HaCat [1],-15.6%
same,max response,KB-3-1,-7.44%
same,max response,NIH3T3 [2],-8.8%
same,Potency,MCC-13,inactive
same,Potency,MCC-26,inactive
same,Potency,MKL-2,26.6 µM (active)
same,Potency,WaGa,21.1 µM (active)
same,Potency,CAOV3,inactive
same,Potency,CASKI,inactive
same,Potency,Es-2,inactive
same,Potency,HeLa,inactive
CCN(CC)CC(=O)Nc1c(C)cccc1C,max response,CRL-7250,-12.2%
same,max response,HEK293,-14.5%
same,max response,HaCat [1],-2.67%
same,outcome,NIH3T3 [2],inactive
same,Potency,MCC-13,inactive
same,Potency,MCC-26,inactive
same,Potency,MKL-2,inactive
same,outcome,NIH3T3 [4],inactive
same,Potency,UISO,inactive
same,Potency,WaGa,inactive
same,Potency,C33A,inactive
same,Potency,CAOV3,inactive
same,Potency,CASKI,inactive
same,Potency,Es-2,inactive
same,Potency,HeLa,inactive
same,Potency,Hek293T [5],inactive
